High-throughput results deposited in PubChem by several laboratories.
Shown are actives, neighbours in structure and some others; about 1.9% of the full set was active somewhere.
Furin inhibitor: inhibitors of human furin; AID 463115; hit rate 0.061% among 220,000; inhibition, % at 20 µM or 30 µM; purified furin, fluorogenic substrate cleavage; P09958; in the data active = inhibition above about 25%
m-calpain inh: calpain II (pig) inhibition. hit rate 0.37% among 220,000. purified calpain II, fluorogenic peptide substrate, 30 min. inhibition, % at 16 µM;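 active = inhibition above about 50%, limit read from the data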
PGE2 EP2 inh: EP2 receptor (human) inhibition | C6 glioma cells expressing human EP2, cAMP TR-FRET; cells stimulated with saturating PGE2 | P43116 | inhibition, % at 25 µM | hit rate 0.52% among 260,000;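 active = percent inhibition above 40 after rounding to a whole number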;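 also: rat C6 glioma host cells with rolipram phosphodiesterase inhibitor present; the protocol text gives 20 µM as final concentration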
Target sequence (P43116 whole entry, looked up): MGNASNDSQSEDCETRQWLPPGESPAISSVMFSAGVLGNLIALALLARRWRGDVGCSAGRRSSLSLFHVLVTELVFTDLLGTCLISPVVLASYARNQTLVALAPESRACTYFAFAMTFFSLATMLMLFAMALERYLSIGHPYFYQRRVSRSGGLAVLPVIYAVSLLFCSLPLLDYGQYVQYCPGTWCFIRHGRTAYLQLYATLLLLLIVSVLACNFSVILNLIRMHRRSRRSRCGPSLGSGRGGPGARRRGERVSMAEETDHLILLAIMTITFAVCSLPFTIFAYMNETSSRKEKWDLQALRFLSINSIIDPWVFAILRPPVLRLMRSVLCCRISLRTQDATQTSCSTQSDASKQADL
EP2 mod: modulates human prostaglandin E2 receptor EP2 signaling. induction, % at 25 µM. EP2-expressing cells, cAMP HTRF FRET, PGE2 co-stimulation. hit rate 0.83% among 260,000. P43116;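 active = compounds whose cAMP rise, as percent of the full-agonist control response, exceeds 60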;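 also: rat C6 glioma line stably carrying human EP2 under a CMV promoter; the protocol text gives 20 µM as final concentration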
Efa HMGR inh: inhibitors of class II HMG-CoA reductase from Enterococcus faecalis; purified E. faecalis HMGR, NADPH absorbance 340 nm kinetic; inhibition, % at 10 µM; hit rate 0.41% among 190,000;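 active = inhibition above a set limit, the median over all tested compounds plus 3 SD, cut at about 9.5% in these data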;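 also: enzyme runs in reverse so mevalonate oxidation gives rising NADPH absorbance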
A number is an active result; i = inactive; nt = not tested or not shown; ! = not confirmed by another sample.

SMILES	Furin inhibitor	m-calpain inh	PGE2 EP2 inh	EP2 mod	Efa HMGR inh
COC(=O)c1cccc(C(=O)Nc2ccc(C)cc2Br)n1	i	i	nt	i	i
Nc1cc(=O)[nH]c(=O)n1Cc1ccco1	26	i	i	i	i
c1ccc2c(N3CCCCC3)ncnc2c1	i	i	i	i	i
CC1(C)C(C(=O)O)N2C(=O)C(NC(=O)C(N)c3ccccc3)C2S1=O (stereo not drawn)	nt	nt	i	i	nt
FC(F)(F)c1nnc2ccc(N3CCOCC3)nn12	i	i	i	i	i
CC(C)CCSc1nc2ccccc2[nH]1	i	i	i	i	i
COc1ccc([C@@H]2CN(C(=O)c3csc4c3CCCC4)C[C@H]2C(=O)O)cc1	nt	nt	i	i	nt
CCOC(=O)c1sc(Nc2ccc(C)cc2C)nc1C	i	i	i	64.1	i
O=C1c2ccccc2C(Nc2cccc(C(F)(F)F)c2)N1Cc1ccco1 (stereo not drawn)	i	i	i	61	i
Oc1c(Br)cc(Br)cc1CN(Cc1cc(Br)cc(Br)c1O)C1CCCCC1	nt	nt	40	i	nt
CC(C)(C)n1nnnc1C(c1ccc(Cl)cc1)N1CCCc2ccccc21 (stereo not drawn)	i	i	i	i	i
O=[N+]([O-])c1cc(/C=N/n2cnnc2)ccc1N1CCCC1	i	62.1	i	i	i
Cn1c(=S)c2[nH]c(SCCN3C(=O)c4ccccc4C3=O)nc2n(C)c1=O	nt	nt	41	i	nt
Cc1[nH]cnc1CN(Cc1ccccc1F)C1CC(C)(C)NC(C)(C)C1	nt	nt	i	i	nt
CCc1cc2cc3c(cc2nc1SCC(=O)Nc1nc2c(s1)CCCC2)OCO3	nt	nt	i	77	nt
CC(=O)NC(Cc1cccc(F)c1)C(=O)NC1CCN(c2ncccc2[N+](=O)[O-])CC1 (stereo not drawn)	i	i	i	i	15.5
CC(=O)/C(N=Nc1ccc(C(=O)O)cc1)=C(\C)O	i	i	i	i	nt
Cc1nc2ccccc2nc1N1CCCCC1	i	i	i	i	i
CCOc1ccc2[nH]c(=O)c(CN(CC3CCCO3)C(=S)NCC3CCCO3)cc2c1 (stereo not drawn)	nt	nt	i	i	nt
CC(C)Cn1c(-c2csc3c2CCCC3)n[nH]c1=S	i	50	nt	i	i
O=C(Cc1csc(-c2ccccc2)n1)NCc1cccs1	i	i	i	i	11
Cc1nc(SCc2c(F)cccc2Cl)c2c(=O)n(C)c(=O)n(C)c2n1	i	i	i	62	i
CCC(CN1CCC(C)CC1)NC(=O)Cc1ccc2c(c1)OCCO2 (stereo not drawn)	nt	nt	i	i	nt
CN(C)Cc1c(O)ccc2ccccc12	i	i	i	i	nt
c1ccc(-c2nnc3sc(-c4ccncc4)nn23)cc1	i	i	i	i	i
SMILES	Furin inhibitor	m-calpain inh	PGE2 EP2 inh	EP2 mod	Efa HMGR inh
CCc1cc2cc3c(cc2nc1SCC(=O)Nc1cc(OC)cc(OC)c1)OCO3	nt	nt	i	69	nt
C=CCSC1=N/C(=C\c2sccc2C)C(=O)S1	i	i	i	64	i
CC1(C)CC(C)(c2ccc(O)cc2O)N(c2cccc(Cl)c2)C(=S)N1 (stereo not drawn)	i	i	i	i	10.6
COc1ccc2cc(CN(C(=S)NC(C)c3ccccc3)C3CCCC3)c(=O)[nH]c2c1 (stereo not drawn)	nt	nt	i	i	nt
OC1(c2ccc(F)cc2)CCC2CN(CC3CC3)CC21 (stereo not drawn)	nt	nt	i	i	nt
CCc1nn(CC(=O)NCC2CC2)c(=O)c2cc3sc(C)cc3n12	nt	nt	nt	i	nt
Clc1cccc(CN2CCC(Cc3ccccc3)CC2)c1	i	i	i	i	14.2
C=CCNC(=S)N/N=C/c1ccc(C)c([N+](=O)[O-])c1	i	51.6	i	i	i
OC(c1cc(-c2ccc(C(F)(F)F)cc2)nc(C(F)(F)F)c1)C1CCCCN1 (stereo not drawn)	i	i	54.1	i	nt
Cc1cc(C)c2cc3c(nc2c1)OCC(=O)N(Cc1ccco1)C3	nt	nt	i	i	nt
Cc1cc(-c2ccccc2)n2ncc(-c3ccccc3)c2n1	i	i	i	62.5	i
COc1ccc(S(=O)(=O)N2C(C)CCCC2C)cc1Cl (stereo not drawn)	nt	nt	i	i	nt
Cc1ccc(C)c2[nH]c(=O)c(C(c3nnnn3CCc3ccccc3)N3CCc4ccccc4C3)cc12 (stereo not drawn)	nt	nt	i	i	nt
CC(C)(C)C(=O)N1CCC(c2nc3sc4c(c3c(=O)[nH]2)CCCC4)CC1	nt	nt	nt	i	nt
CC(C)(C)CC(=O)NCCCN1CCOCC1	i	i	i	i	i
O=C(c1cc([N+](=O)[O-])ccc1N1CCOCC1)N1CCCCC1	i	81.9	i	i	i
CCn1c(SCC(=O)Nc2cccc(Cl)c2)nnc1-c1cccnc1	nt	nt	i	i	nt
CCN1/C(=C\c2ccc3cc(C)ccc3[n+]2CC)Sc2cc(C)c(C)cc21	i	i	60.5	i	i
COc1ccc(CCNC(=O)CSc2ccc3ccccc3c2)cc1OC	i	i	i	i	i
COC(=O)c1[nH]c2cc(OC)ccc2c1NC(=O)CCN1CCCCC1	34.4	i	i	i	i
Cc1cc(-c2cncnc2C2CCCN(C(=O)N3CCCC3)C2)on1 (stereo not drawn)	nt	nt	nt	i	nt
O=c1c2c(n3cnnc3n1-c1ccccc1)-c1ccccc1CC21CCCC1	i	i	i	i	i
COc1ccc(OC)c(-n2c(=O)c3ccccc3c3ccccc3c2=O)c1	i	i	i	i	i
COc1ccc(OCC(=O)Nc2cccc(C)n2)cc1	nt	nt	i	i	nt
O=C(COc1ccccc1)Nc1ccccc1N1CCCCC1	i	i	i	64!	i
SMILES	Furin inhibitor	m-calpain inh	PGE2 EP2 inh	EP2 mod	Efa HMGR inh
CCOC(=O)c1sc(NC(=O)CSc2nnc(C)s2)c(C(=O)OCC)c1C	i	i	i	i	i
CN(C)Cc1cc(C(F)(F)F)ccc1C(O)(c1ccccc1)c1ccccc1	nt	nt	46	i	nt
CCOC(=O)c1sc(NC(=O)CSc2nccc(C)n2)nc1C	i	i	i	i	19.1
Cc1cccc(C(=O)NC2CCN(C(=O)Nc3ccccc3C)CC2)c1	i	i	i	i	14
COc1ccccc1NC(=O)Cn1cnc2c(cnn2-c2ccccc2)c1=O	i	i	i	i	12
CCC(=O)Nc1cccc(C(=O)OCC(=O)c2cccs2)c1	nt	nt	i	i	nt
Cc1oc2c(c1C(=O)Nc1cccc3ccccc13)CCCC2	i	58	i	i	i
COc1cccc(COc2nc3c(c(=O)n(C)c(=O)n3C)n2C)c1	i	76.0	nt	i	i
O=C(C1CC1)N1CCC[C@H](Cn2nc(-c3cccs3)ccc2=O)C1	nt	nt	i	i	nt
Cc1noc(-c2ccccc2OC(=O)c2ccccc2)n1	i	i	i	64.1	i
CC(Nc1nc(-c2ccccc2O)nc2ccccc12)c1ccccc1 (stereo not drawn)	i	i	i	70	nt
O=C1c2ccccc2C(Nc2ccc3c(c2)OCCO3)N1Cc1ccc2c(c1)OCO2 (stereo not drawn)	i	i	i	i	i
